# The panel holds about 79,000 compounds, 15% with a hit somewhere; the sample as a whole holds those more often. Values without a mark were called inactive. Activity calls are given as the source filed them. Rule as the data show it: active = growth inhibition above about 70%; inactive = the rest.
# Tests used:
# [1] = NCI Yeast Anticancer Drug Screen. Data for the rad50 strain (AID 155);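 also: 0% = growth of vehicle-only cultures of the same strain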; settings: S. cerevisiae rad50 strain growth inhibition, stronger effect = higher value
# Summary of the method: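 Readout: growth inhibition relative to vehicle-treated cultures. Compound exposure was carried out in a genetically defined yeast strain deficient in DNA damage repair.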
# [2] = NCI Yeast Anticancer Drug Screen. Data for the mec2-1 strain (AID 157); settings: S. cerevisiae mec2-1 strain, stronger effect = higher value
# Summary of the method: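 Strain: mec2-1 (DNA repair/cell cycle alteration). Compound exposure, then growth measured; inhibition expressed relative to vehicle.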
# [3] = NCI Yeast Anticancer Drug Screen. Data for the sgs1 mgt1 strain (AID 161);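 also: 0% = growth of cultures given vehicle only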; settings: S. cerevisiae sgs1 mgt1 strain, stronger effect = higher value
# Summary of the method: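 Inhibition of yeast growth, normalised to vehicle-treated controls, is reported for a strain bearing genetic alterations in DNA damage repair.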
# [4] = NCI Yeast Anticancer Drug Screen. Data for the cln2 rad14 strain (AID 165);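 also: 0% = growth equal to vehicle treated cultures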; settings: S. cerevisiae cln2 rad14 strain, stronger effect = higher value
# Summary of the method: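 Compounds are applied to the cln2 rad14 yeast strain, and growth is then compared with that of vehicle-treated cultures to give inhibition.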
# [5] = NCI Yeast Anticancer Drug Screen. Data for the bub3 strain (AID 167); settings: S. cerevisiae bub3 mutant strain, stronger effect = higher value
# Summary of the method: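 Readout: yeast growth inhibition, expressed relative to vehicle-only wells. The test organism is a mutant strain from a panel with lesions in DNA repair or checkpoint genes.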
# [6] = NCI Yeast Anticancer Drug Screen. Data for the mlh1 rad18 strain (AID 175); settings: S. cerevisiae mlh1 rad18 strain growth inhibition, stronger effect = higher value
# Summary of the method: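 Read-out is yeast growth inhibition, calculated against vehicle-only controls. The compound was applied to a strain engineered with DNA damage repair alterations.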
# [7] = at 5.0 µM (retest, dose inferred, filed as 0.5)
# [8] = at 50.0 µM (retest, dose inferred, filed as 5.0)
Compound,"growth inhibition [1, 7]","growth inhibition [1, 8]",growth inhibition ([1]; at 50.0 µM),"growth inhibition [2, 7] [%]","growth inhibition [2, 8]",growth inhibition ([2]; at 50.0 µM),"growth inhibition [3, 7]","growth inhibition [3, 8]",growth inhibition ([3]; at 50.0 µM),"growth inhibition [4, 7] [%]","growth inhibition [4, 8]",growth inhibition ([4]; at 50.0 µM),"growth inhibition [5, 7]","growth inhibition [5, 8]",growth inhibition ([5]; at 50.0 µM),"growth inhibition [6, 7] [%]","growth inhibition [6, 8]",growth inhibition ([6]; at 50.0 µM)
Cc1ccc2sc(=S)sc2c1,-2%,32%,59.5%,-3,53%,25.4%,-2%,40%,40.4%,0,77% (active),74.2% (active),7%,65%,95.3% (active),-19,69%,72.3% (active)
CCC(C)NC(=S)N/N=C(\C)c1ccccn1 (stereo not given),20%,100% (active),78% (active),19,99% (active),85.7% (active),5%,98% (active),90.6% (active),33,100% (active),90% (active),0%,100% (active),90.5% (active),39,99% (active),89.2% (active)
Cc1ccc(C(=O)C(F)(F)F)cc1,-162%,-138%,4.5%,-46,-51%,-15.9%,-63%,-68%,-10.5%,-60,-78%,32.1%,-74%,-89%,-24.1%,-145,-117%,3.3%
Clc1ccc(SSN2CCCCC2)cc1,2%,65%,89% (active),-1,45%,80.3% (active),2%,82% (active),87.8% (active),6,17%,7.1%,-1%,70% (active),77.7% (active),3,84% (active),88.4% (active)
Nc1nccc2c1ncn2C1C=C(CO)C(O)C1O (stereo not given),15%,67%,38.5%,3,90% (active),45.4%,6%,80% (active),54.5%,0,26%,57.5%,21%,94% (active),57.1%,18,89% (active),-8.5%
Cc1nn(C(=O)c2ccncc2)c(C)c1N=Nc1ccccc1[N+](=O)[O-],49%,96% (active),61.3%,11,93% (active),20.6%,11%,90% (active),84.8% (active),21,6%,-3.25%,-1%,14%,2.4%,4,94% (active),26.1%
CN(C)c1ncnc2c1ncn2C,29%,61%,70.8% (active),15,81% (active),61.4%,16%,53%,59.1%,-1,38%,17.4%,20%,98% (active),38.7%,26,72% (active),61.4%
Fc1ccc(OCCC(Cn2ccnc2)c2ccc(Cl)cc2Cl)cc1 (stereo not given),82% (active),99% (active),98.7% (active),56,91% (active),99.8% (active),71% (active),96% (active),95.2% (active),61,92% (active),94.7% (active),83% (active),94% (active),99.2% (active),55,99% (active),95.1% (active)
CCn1c2ccc([N+](=O)[O-])cc2c2c([N+](=O)[O-])c(-n3cccc3)ccc21,24%,59%,86% (active),2,10%,0.3%,5%,28%,36.4%,-3,6%,8.9%,-3%,-4%,10.9%,3,29%,21.2%
COC(=O)/C=C/c1cccc[n+]1[O-],3%,-6%,44.6%,3,-4%,-2.85%,4%,-6%,0.55%,4,-15%,54.8%,4%,0%,-4.4%,-1,-11%,17.8%
